In PubChem BioAssay (EPA / NIEHS) one finds outcome and AC50 data, which are given here for 24 compounds.

The source made the active and inactive calls. How the source made its calls, unless noted: active means hit-call score of the fitted dose curve at least 0.9, where 1 is the maximum; inconclusive means response in the unintended direction; inactive means score below 0.9.

The first assay is described as follows: CPHEA_Stoker_NIS_Cytotoxicity: Cytotoxicity Assessment for CPHEA's Radioactive Iodide Uptake (RAIU) Assay for Sodium/Iodide Symporter (NIS) Inhibition, Stoker and Laws Labs (AID 2283897).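 On AC50: active means loss of ATP signal versus DMSO meaning cytotoxicity.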
Conditions: not given
The essentials: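 Viability in hNIS-HEK293T-EPA cells is scored as a drop in luciferase-detected ATP following 2-hour room-temperature exposure (0.001–100uM; triplicate wells, three cell passages), with DMSO as negative control.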
For the compound `Cc1[nH]cnc1C[C@H]1CCc2c(C)c3ccccc3n2C1=O`, the result was inactive.
Still for that read-out and setting: as for `O=C(CCCCCCCCc1cccnc1)N1CCC(C=C(c2ccccc2)c2ccccc2)CC1`, the entry is “inactive”; as for `COCCOc1cc2cc(C(=O)NC3CCN(C(C)C)CC3)n(CC(=O)Nc3ccc(Cl)cn3)c2cn1`, “inactive”.
`Cn1c(=O)cc(Oc2ccc(F)cc2F)c2cnc(NCC(C)(C)O)nc21`: the outcome was inactive.
With `O=C(O)c1cc(N=Nc2ccc(S(=O)(=O)Nc3ccccn3)cc2)ccc1O`, the outcome was inactive.
Regarding `Clc1nc(Cl)c(Cl)c(Cl)c1Cl`, the result was inactive.
As for `COc1ccc(/C=C/S(=O)(=O)NC(=O)c2ccc(C)cc2Cl)cc1`, the outcome was inactive.
As to `O=P(OC(CCl)CCl)(OC(CCl)CCl)OC(CCl)CCl`, the result was inactive.
With `CN(C)c1ccc(Cc2ccc(N(C)C)cc2)cc1`, the result was inactive.
Take `O=C(OC[C@H]1O[C@@H](OC(=O)c2cc(O)c(O)c(OC(=O)c3cc(O)c(O)c(O)c3)c2)[C@H](OC(=O)c2cc(O)c(O)c(OC(=O)c3cc(O)c(O)c(O)c3)c2)[C@@H](OC(=O)c2cc(O)c(O)c(OC(=O)c3cc(O)c(O)c(O)c3)c2)[C@@H]1OC(=O)c1cc(O)c(O)c(OC(=O)c2cc(O)c(O)c(O)c2)c1)c1cc(O)c(O)c(OC(=O)c2cc(O)c(O)c(O)c2)c1`: the result was inactive.
With `CN(C)c1ccc(N=NS(=O)(=O)O)cc1`, the outcome was inactive.
Regarding `CCOC(=O)c1ccc(C2CCC(NC[C@H](O)COc3ccc(O)c(NS(C)(=O)=O)c3)CC2)cc1` (some centres not stated), the result was inactive.
In the case of `COc1cccc(-c2ccc(/C=C\CN3CCCCCC3)cc2Cl)c1`, the result was inactive.
For `O=c1[nH]c2ccc(S(=O)CCN3CCC(Cc4ccc(F)cc4)CC3)cc2o1` (configuration not stated), the outcome was inactive.
Consider `CC(C)c1cccc(C(C)C)c1N1C(=O)c2ccc(O)cc2C1=O`, for which the outcome was inactive.
The same measure, in the same setting: as for `CCCCCCc1ccc(O)cc1O`, the entry is “inactive”; as for `CC(C)(O)c1coc(S(=O)(=O)NC(=O)Nc2c3c(cc4c2CCC4)CCC3)c1`, “inactive”.
On to `CCOc1cccc(-n2cc(C(=O)N3CCN(c4cc(C(=O)O)c5ccccc5c4)CC3)nc2-c2ccc(C)cc2)c1`, for which the concentration at half-maximal activity (AC50) (usually the concentration at which the activity in the assay is half-maximal) is 6.27 µM (active).
Take `Fc1ccccc1[C@@H](F)COC1CCC(Nc2ncnc3[nH]ncc23)CC1` (some centres not stated): the concentration at half-maximal activity (AC50) is 9.92 µM (active).
Turning to `CCOC(=O)COc1ccc2c(c1)CC(NCC(O)c1cccc(Cl)c1)CC2` (configuration not stated), the outcome was inactive.
Turning to `O=C(O)c1cccc(N(Cc2cccnc2)c2ccc(OC(F)F)c(OC(F)F)c2)c1`, the result was inactive.

The nature of a further assay: CEETOX_H295R_OHPREG_noMTC: CeeTox H295R High-throughput Steroidogenesis Assay for OH-Pregnenolone (OHPREG), maximum tolerated concentration (MTC) filtered results only (AID 2283912; active means hit-call score of the fitted dose curve at least 0.9, where 1 is the maximum; inactive means score below 0.9). To be noted: actives raise or lower the signal. The essentials:
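Steroidogenesis in H295R cells (OECD 456, modified): after 48 h forskolin priming and 48 h chemical treatment, secreted 17alpha-hydroxypregnenolone is measured by HPLC-MS/MS. Activity is fitted in both directions against DMSO; concentrations are not filtered by MTT-based MTC.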
For the compound `CCCCC(CC)COC(=O)c1ccc(C(=O)OCC(CC)CCCC)cc1` (configuration not stated), the outcome was inactive.
On the same count and under the same terms, as for `CC(C)=CCC/C(C)=C\CO`, the entry is “inactive”.
As to `O=C(NS(=O)(=O)/C=C/c1ccccc1)c1ccc(F)cc1Cl`, the half-maximal activity concentration (AC50) is 7.49 µM (active).

Another assay is described as follows: CEETOX_H295R_OHPROG_noMTC: CeeTox H295R High-throughput Steroidogenesis Assay for OH-Progesterone (OHPROG), maximum tolerated concentration (MTC) filtered results only (AID 2283914; active means hit-call score of the fitted dose curve at least 0.9, where 1 is the maximum; inactive means score below 0.9). To be noted: actives raise or lower the signal. The essentials:
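Forskolin 10 uM, 48 h prestim → test cmpd in DMSO (0.1% final), 48 h → medium MTBE extraction → LC-MS/MS quant of 17alpha-OH-progesterone. Bidirectional fit vs DMSO; no MTT-based MTC filtering.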
As to `CCCCC(CC)COC(=O)c1ccc(C(=O)OCC(CC)CCCC)cc1` (configuration not stated), the outcome was inactive.
Still for that read-out and setting: as for `CC(C)=CCC/C(C)=C\CO`, the entry is “inactive”.
Consider `O=C(NS(=O)(=O)/C=C/c1ccccc1)c1ccc(F)cc1Cl`, for which the concentration at half-maximal activity (AC50) is 5.24 µM (active).
